SMILES strings stand for the structures. The whole screen tested about 290,000 compounds, of which about 11,000 (3.8%) were called active.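 The calls were made as follows: active = mean replicate inhibition above about 79%, with every replicate also reaching it (limit read from the data); inconclusive = only one of the two criteria met; inactive = mean below limit and not every replicate reaching it.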 For the sample, actives were picked, then their nearest neighbours and some compounds at random.

The target of this experiment is FAD-linked sulfhydryl oxidase ALR (Homo sapiens) (UniProt P55789). As to the kind of experiment: inhibitors of human ALR sulfhydryl oxidase, primary screen, biochemical, H2O2 detection, HRP-luminol luminescence, single point (AID 485317). As to conditions: purified ALR, DTT oxidation, hits give high values, concentration not given here.
Chain of FAD-linked sulfhydryl oxidase ALR (Homo sapiens) (P55789 whole entry, looked up): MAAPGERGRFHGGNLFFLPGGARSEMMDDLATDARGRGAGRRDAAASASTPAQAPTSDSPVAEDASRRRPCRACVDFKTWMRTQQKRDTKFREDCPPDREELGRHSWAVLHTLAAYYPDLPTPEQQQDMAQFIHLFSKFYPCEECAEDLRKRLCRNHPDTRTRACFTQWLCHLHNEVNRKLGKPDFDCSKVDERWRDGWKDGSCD
Consider `C=CCc1cc(S(=O)(=O)c2ccc(O)c(CC=C)c2)ccc1O`, for which the inhibition is 87.7% (active).

For `COc1ccc2c(c1)cc1n2CCN=C1NN`, the inhibition is 97.6% (active).

Turning to `COc1cccc(N2CC(NS(=O)(=O)c3ccc(Cl)cc3)CC2=O)c1` (configuration not stated), the inhibition was -2.83% (inactive).

On to `O=C(COC(=O)c1ccc(F)c(S(=O)(=O)N2CCOCC2)c1)NCc1ccc2c(c1)OCO2`, for which the inhibition was -8.6% (inactive).

Turning to `O=S(=O)(O)Oc1c[nH]c2ccccc12`, the inhibition is -3.63% (inactive).

For `O=C(c1ccc(Cl)nc1)N1CCN(S(=O)(=O)c2ccc3c(c2)OCCO3)CC1`, the inhibition was 0.752% (inactive).

Turning to `O=C(CSc1ccccn1)N1CCN(S(=O)(=O)c2ccc(Cl)cc2)CC1`, the inhibition is -0.731% (inactive).

Regarding `C=CC[C@@H](CC(=O)N[C@@H](CO)Cc1ccccc1)C(=O)NCCOC(=O)[C@@H](CC=C)CC(=O)OC(C)(C)C`, the inhibition is 0.56% (inactive).

Turning to `N#Cc1c(-c2ccccc2)nc(SCc2ccc([N+](=O)[O-])cc2)[nH]c1=O`, the inhibition is 99.5% (active).

For `Cc1ccc(NC(=O)CSCC(=O)Nc2sccc2C#N)cc1`, the inhibition is 98.7% (active).

As to `O=C(Cc1ccccc1)Nc1ccc(C(=O)Nc2ccccc2C(=O)O)cc1`, the inhibition is 87.1% (active).

Regarding `O=C(Cc1ccc(S(=O)(=O)N2CCOCC2)s1)N1CCN(c2ccc(C(F)(F)F)cc2[N+](=O)[O-])CC1`, the inhibition was -1.8% (inactive).

`O=C(/C=C/c1cccc([N+](=O)[O-])c1)NCCSCc1ccco1`: the inhibition was 98.5% (active).

Turning to `O=C(CNCCC1=CCCCC1)Nc1ccccc1N1CCCCCC1`, the inhibition is 19.2% (inactive).

For the compound `CC1(C)CC(=O)C=C(Nc2ccccc2)C1`, the inhibition is 3.81% (inactive).

As for `CCN(CC)CCNC(=O)c1ccc(NC(=O)c2cc(-c3ccncc3)nc3ccccc23)cc1`, the inhibition was -5.03% (inactive).

Take `COC(=O)c1ccc(C(NC(=O)OCc2ccccc2)/C(C)=C/[C@@H](C)C(=O)NCc2ccc(OC)c(OC)c2)cc1` (some centres not stated): the inhibition was -2.17% (inactive).

For `CCn1c(SC(C)C(=O)Nc2ccc(N3CCOCC3)cc2)nnc1-c1ccco1` (configuration not stated), the inhibition is 46.7% (inactive).

Take `Cc1cc(C)c(/C=C2\C(=O)Nc3ccccc32)[nH]1`: the inhibition is 98.9% (active).

In the case of `CCOC(=O)c1ccc(-n2c(CCC(=O)O)ccc2-c2ccccc2)cc1`, the inhibition is 6.43% (inactive).

In the case of `CCCC[C@@H]1CN=C(N)N1CCc1cccc(F)c1`, the inhibition is -12.6% (inactive).

`COc1ccc(OC)c(NC(=O)COC(=O)Cc2ccsc2)c1`: the inhibition is -0.814% (inactive).

As for `O=C(CSc1nnc(Nc2ccccc2)s1)Nc1cccnc1Cl`, the inhibition is 4.27% (inactive).

As for `O=C1c2ccccc2C(=O)N1CCC#Cc1ccc2cc(C3(O)CCCCC3)oc(=O)c2c1`, the inhibition is -19.8% (inactive).

On to `COc1cc([N+](=O)[O-])ccc1NC(=O)COC(=O)CCOc1ccc(C)cc1`, for which the inhibition was 24.6% (inactive).

For `CCCCn1c(=S)[nH]c2cc(S(=O)(=O)N3CCCCC3)ccc21`, the inhibition is 9.62% (inactive).

For `COc1ccc(C(=O)NCc2nnc(SCC(=O)Nc3cccc(OC)c3)o2)cc1`, the inhibition is -14.1% (inactive).

Turning to `O=C(CSc1ccc(-c2ccco2)nn1)NCc1ccc2c(c1)OCO2`, the inhibition is 3.65% (inactive).

With `CCCCNC(=O)CSc1nccn1Cc1ccccc1`, the inhibition was 11.9% (inactive).

As to `COc1ccc(C(=O)Nc2cc(S(=O)(=O)N3CCCC3)ccc2Cl)cc1`, the inhibition is 0.959% (inactive).

Regarding `O=C(CN1CCN(c2ccc(O)cc2)CC1)Nc1cc(S(=O)(=O)N2CCOCC2)ccc1Cl`, the inhibition is 94.9% (active).

Turning to `O=C(O)c1cccc(NC(=S)N/N=C/c2c[nH]c3ccccc23)c1`, the inhibition was 98.2% (active).

Regarding `O=C(OCC1OC(Oc2ccc(O)cc2)C(O)C(O)C1O)c1ccccc1` (configuration not stated), the inhibition is 23.2% (inactive).

With `CCCc1cc(=O)[nH]c(SCC(=O)c2cc(C)n(CCC)c2C)n1`, the inhibition was 96% (active).

Consider `COc1ccc(/C=C(\C#N)C(=O)ONC2=NCCCCC2)cc1`, for which the inhibition was 12.1% (inactive).

With `COCCn1c(SCC(=O)Nc2ccc3c(c2)CCC3)nc2ccccc2c1=O`, the inhibition is -0.883% (inactive).

For the compound `CCN(CC)S(=O)(=O)c1ccc(N2CCCC2)c(NC(=O)c2ccc([N+](=O)[O-])o2)c1`, the inhibition was -36.7% (inactive).

For `COc1ccc(NC(=O)CSc2nc3ccccc3c(=O)n2C)cc1`, the inhibition was -13.7% (inactive).

With `CC1C(=O)N2CCCc3cc(S(=O)(=O)NCc4ccc(F)cc4)cc1c32` (configuration not stated), the inhibition is 2.55% (inactive).

On to `CCC(CO)Oc1cc(NC(=O)c2cccc(F)c2)c2ncn(C(C)C)c2c1` (configuration not stated), for which the inhibition is -32.8% (inactive).

For `O=C(NC(=O)c1ccccc1)NC(=O)c1ccccc1`, the inhibition is 0.464% (inactive).

Consider `C=CC[C@H](CC(=O)N(CCO)Cc1ccccc1)C(=O)N[C@@H](COC(=O)[C@@H](CC=C)Cc1ccc(F)cc1)Cc1ccccc1`, for which the inhibition is -4.83% (inactive).

With `Cc1ccc(NC(=O)CSCC(=O)NC2CCCCC2)cc1`, the inhibition was -3.3% (inactive).

With `COc1ccccc1OCC(=O)OCc1cc(-c2ccco2)on1`, the inhibition was -3.11% (inactive).

As for `O=C(CN1C(=O)NC2(CCCC2)C1=O)Nc1cc(C(F)(F)F)ccc1N1CCOCC1`, the inhibition is -1.5% (inactive).

Regarding `Cc1ccc(S(=O)(=O)N(C)c2ccc(OCC(=O)OCc3ccc(C#N)cc3)cc2)cc1`, the inhibition is 2.46% (inactive).

Take `c1ccc(-c2cc(-c3ccccc3)[nH]n2)cc1`: the inhibition was -15.4% (inactive).

As to `COc1ccc(NC(=O)CSCc2ccc([N+](=O)[O-])cc2)cc1OC`, the inhibition was -0.226% (inactive).

In the case of `O=[N+]([O-])c1ccccc1Nc1ccc(O)cc1`, the inhibition is 99.6% (active).

On to `C=CCC1(C(=O)N(C)Cc2ccccc2)CCN(C(=O)OC(C)(C)C)CC1`, for which the inhibition was -25% (inactive).

With `O=C(Nc1ccc(N2CCCCC2)cc1)c1cc(S(=O)(=O)N2CCOCC2)ccc1F`, the inhibition is 40.2% (inactive).

As for `O=C1C=C(c2cccc(Br)c2)C[C@@H](c2ccc(F)cc2)C1`, the inhibition is -0.0525% (inactive).

With `CCCn1c(C)cc(-c2csc(NC(=O)CCc3nc4ccccc4c(=O)[nH]3)n2)c1C`, the inhibition was -8.89% (inactive).

As to `Cc1cc(-c2nnc(SCC(=O)Nc3ccc(F)cc3)n2N)n[nH]1`, the inhibition is -1.02% (inactive).

As to `O=C(Nc1ccccc1Cl)Nn1cnnc1`, the inhibition was -11.5% (inactive).

On to `CN(C)/C=C1\C=C(c2ccccc2)OC1=O`, for which the inhibition is -9.29% (inactive).

Turning to `CC(=O)N1CCCc2cc(S(=O)(=O)CCC(=O)N3CCN(c4ccccc4)CC3)ccc21`, the inhibition was 61.3% (inactive).

A word on the inhibition: it is the relative decrease from the control value, in per cent.

(Values after PubChem BioAssay AID485317 (Broad Institute, 2010).)
